For some assays here: Potency and affinity values are given separately. Active and inactive are the calls of the source. Where a SMILES comes first, the peptide text is derived from it. Bridges are numbered along the chain shown (N, C = ends). [ ]: non-standard residue; d: D form. The star is where a group is joined. Dab(CH2SO3H) = N[C@@H](CCNCS(=O)(=O)O)C(=O)O; X1 = CC[C@@H](C)CCCCC(=O)*; Dab = NCC[C@H](N)C(=O)O

The values below come from PubChem BioAssay (NCATS).

The conditions of assay [1]: Ebola virus entry assay, blue channel fluorescence.
For assay [2] the following is noted: Ebola virus entry assay, green fluorescence channel.
For assay [3] the following is noted: Ebola virus entry assay, ratio channel readout.
For assay [4] the following is noted: Ebola virus entry assay, blue channel fluorescence. The source holds these as a separate data set.
The conditions of assay [5]: Ebola virus entry assay, ratio channel.
For assay [6] the following is noted: Ebola virus entry assay, green channel fluorescence.
The conditions of assay [7]: Ebola virus entry assay, blue channel fluorescence. The source holds these as a separate data set.
For assay [8] the following is noted: Ebola virus entry assay, reporter ratio channel; AC50: Channel type: primary unless noted; outcome: Channel type: primary unless noted.
Assay [9] can be described thus: qHTS profiling of the MIPE4 collection as inhibitors of Plasmodium falciparum (DD2) proliferation (AID 743345; call rule not given here). The conditions noted are these: P. falciparum Dd2 in erythrocytes, SYBR Green DNA, 72 h; at 28.5 µM (top of the series) unless noted. A digest of the protocol: (§1)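 Parasite DNA was quantified by SYBR Green I fluorescence (ex 485, em 535 nm) after overnight lysis in saponin/Triton buffer at room temperature. Cultures at 0.3% parasitemia and 2.5% hematocrit were first exposed to compound for 72 h at 37 C; signals were normalised to artemisinin (0.29 uM) and vehicle wells.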
In general terms: qHTS replaces the single test concentration by a dilution series.

Assay [10] can be described thus: qHTS profiling of the MIPE4 collection as inhibitors of Plasmodium falciparum (DD2) proliferation (Rep 2) (AID 743346; call rule not given here). The conditions noted are these: P. falciparum Dd2 in erythrocytes, SYBR Green DNA, 72 h; at 28.5 µM (top of the series) unless noted. A digest of the protocol: as §1
Assay [11] in a line: qHTS profiling of the MIPE4 collection as inhibitors of Plasmodium falciparum (3D7) proliferation (AID 743344; call rule not given here;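 further: scaled between DMSO vehicle wells and 0.29 µM artemisinin as full inhibition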). The conditions noted are these: P. falciparum 3D7 in erythrocytes, SYBR Green DNA fluorescence, 72 h; at 28.5 µM (top of the series) unless noted. The procedure, abridged: as §1
Assay [12] can be described thus: qHTS profiling of the MIPE4 collection as inhibitors of Plasmodium falciparum (HB3) proliferation (AID 743347; call rule not given here;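 further: plate controls were DMSO vehicle wells for no effect and artemisinin wells for full effect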). Conditions: P. falciparum HB3 in erythrocytes, SYBR Green DNA, 72 h; at 28.5 µM (top of the series) unless noted. The procedure, abridged: as §1

Take `C[C@]12C=CC(=O)N[C@@H]1CC[C@@H]1[C@@H]2CC[C@]2(C)[C@@H](C(=O)Nc3cc(C(F)(F)F)ccc3C(F)(F)F)CC[C@@H]12`: the outcome in assay [1], in [2] and in [3] was inactive.
For `NC(N)=NC(=O)Cc1c(Cl)cccc1Cl`, the molecule was classed as inactive in [1], in assay [2], in [3], in [4], in assay [5] and in assay [6]. In addition, the outcome in [7] and in assay [8] was inactive.
For the molecule `CCC1(C)CC(=O)NC1=O` (configuration not stated), the parasite growth remaining, % of DMSO control (lower = more inhibition) in [9] worked out at 111%. In addition, the parasite growth, % of control (lower = inhibition) in assay [10] is 96.3%. Further, the result in [1], in [2], in [3], in [4], in assay [5] and in assay [6] was inactive. Also, the result in assay [7] and in assay [8] was inactive.
For the molecule `C[C@](N)(Cc1ccc(O)cc1)C(=O)O`, the outcome in assay [1], in assay [2], in assay [3], in assay [4], in assay [5] and in assay [6] was inactive. Besides, the call in [7] and in [8] was inactive.
With `CCN(CC)CC#CCOC(=O)C(O)(c1ccccc1)C1CCCCC1` (configuration not stated), the molecule was classed as inactive in assay [1], in assay [2] and in assay [3].
In the case of `CC(=O)O[C@H]1C(=O)[C@@]2(C)[C@H]([C@H](OC(=O)c3ccccc3)[C@]3(O)C[C@H](OC(=O)[C@H](O)[C@@H](NC(=O)c4ccccc4)c4ccccc4)C(C)=C1C3(C)C)[C@]1(OC(C)=O)CO[C@@H]1C[C@@H]2O`, the result in assay [1], in assay [2] and in assay [3] was inactive.
For `C=C[C@H]1CN2CC[C@H]1C[C@H]2[C@H](O)c1ccnc2ccc(OC)cc12`, the molecule was classed as inactive in assay [1], in assay [2], in assay [3] and in assay [6]. The AC50 in assay [4] is 25.1 µM (active); in assay [5], 22.4 µM (active); in assay [8], 22.4 µM (active).
In the case of `Nc1ncn([C@H]2C[C@H](O)[C@@H](CO)O2)c(=O)n1`, the molecule was classed as inactive in assay [1], in [2], in assay [3], in assay [4], in [5] and in assay [6]. The call in assay [7] and in [8] was inactive.
On to `CNCCC=C1c2ccccc2CCc2ccccc21`, for which the values for the AC50 in assay [1] and in [3] were 8.91 µM (active) and 7.95 µM (active), respectively. Besides, in assay [2], the result was inactive.
Consider `COc1cc([C@@H]2c3cc4c(cc3[C@@H](O[C@@H]3O[C@@H]5CO[C@@H](c6cccs6)O[C@@H]5[C@H](O)[C@@H]3O)[C@H]3COC(=O)[C@H]23)OCO4)cc(OC)c1O`, for which the call in assay [1], in assay [2] and in assay [3] was inactive.
`CCN(CC)C(=O)/C(C#N)=C/c1cc(O)c(O)c([N+](=O)[O-])c1`: the molecule was classed as inactive in assay [1], in assay [2], in assay [3], in assay [4], in assay [5] and in assay [6]. For the same molecule, the result in assay [7] and in assay [8] was inactive.
For `CN1CCN(C(c2ccccc2)c2ccc(Cl)cc2)CC1` (configuration not stated), in assay [1], the half-maximal activity concentration (AC50) was 12.6 µM (active). For the same molecule, the result in [2] and in assay [3] was inactive.
As for `CCc1cc(C(N)=S)ccn1`, the outcome in [1], in assay [2], in assay [3], in assay [4], in assay [5] and in [6] was inactive. For the same molecule, the molecule was called inactive in [7] and in assay [8].
On to `NC(=O)c1cnccn1`, for which the result in assay [1], in assay [2], in assay [3], in assay [4], in assay [6] and in [7] was inactive. In addition, the result in assay [8] was inactive.
`COc1cc([C@@H]2c3cc4c(cc3C(O[C@@H]3O[C@@H]5CO[C@@H](C)O[C@H]5[C@H](O)[C@H]3O)C3COC(=O)[C@@H]32)OCO4)cc(OC)c1OP(=O)(O)O` (some centres not stated): the AC50 in assay [1] and in assay [3] was 7.08 µM (active) in each case. Also, the result in assay [2] was inactive.
In the case of `NS(=O)(=O)c1cc(C2(O)NC(=O)c3ccccc32)ccc1Cl` (configuration not stated), the molecule was called inactive in [1], in [2], in assay [3], in [4], in [5] and in assay [6]. Further, the molecule was classed as inactive in [7] and in [8].
`COc1cccc2c1C(=O)c1c(O)c3c(c(O)c1C2=O)C[C@@](O)(C(=O)CO)C[C@@H]3O[C@H]1C[C@H](N)[C@@H](O)[C@H](C)O1`: in assay [1], the AC50 is 7.94 µM (active). Further, the molecule was classed as inactive in assay [2] and in [3].
As to `O=C(O)C[C@H](O)C[C@H](O)/C=C/c1c(C2CC2)nc2ccccc2c1-c1ccc(F)cc1`, the molecule was classed as inactive in assay [1], in assay [2] and in assay [3].
On to `CCn1cc(C(=O)O)c(=O)c2cc(F)c(N3CCNC(C)C3)c(F)c21` (configuration not stated), for which the outcome in assay [1], in assay [2], in assay [3], in assay [4], in assay [5] and in [6] was inactive. The outcome in assay [7] and in [8] was inactive.
For `COCCCOc1ccnc(CS(=O)c2nc3ccccc3[nH]2)c1C` (configuration not stated), the parasite growth, % of DMSO control in assay [11] came out at 78.8%. For the same molecule, the parasite growth remaining, % of DMSO control (lower = more inhibition) in [9] was 74.1%. In [10], this molecule came in with a parasite growth, % of control (lower = inhibition) of 63.9%. The growth, % of control in [12] turned out to be 83.7%. Besides, the molecule was classed as inactive in [1], in [2], in assay [3], in assay [4], in assay [5] and in [6]. In addition, the outcome in [7] and in assay [8] was inactive.
In the case of `CC[C@@H](C)CCCCC(=O)N[C@@H](CCNCS(=O)(=O)O)C(=O)N[C@H](C(=O)N[C@@H](CCNCS(=O)(=O)O)C(=O)N[C@H]1CCNC(=O)[C@H]([C@@H](C)O)NC(=O)[C@H](CCNCS(=O)(=O)O)NC(=O)[C@H](CCNCS(=O)(=O)O)NC(=O)[C@H](CC(C)C)NC(=O)[C@@H](CC(C)C)NC(=O)[C@H](CCNCS(=O)(=O)O)NC1=O)[C@@H](C)O` (X1-[Dab(CH2SO3H)]T[Dab(CH2SO3H)][Dab][Dab(CH2SO3H)][dL]L[Dab(CH2SO3H)][Dab(CH2SO3H)]T; lactam 4-C), the call in assay [1], in [2] and in assay [3] was inactive.

Usually AC50 stands for the midpoint of the concentration-response curve, whichever way the signal moves.
